Where “and” joins values, the source holds several entries; their conditions need not be identical. Equal values may be shown once. The full ranking holds about 2,900 compounds; the median of “NF-kB SEAP reporter activity, fold change vs agonist alone” is about 0.99, and the highest 2% start at about 2.6. The sample as a whole holds a higher share of the highest values than the screen did.
What was measured:
[1] = test system: RAW-Dual; experiment: NF-kB SEAP reporter activity, fold change vs agonist alone; higher = enhanced NF-kB activity
How it was run: (§1)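 After 50 nL of library stock was delivered by pin tool to RAW-Dual macrophages (50,000 cells/well, DMEM, 384-well plates), a PRR agonist was added 1 h later and the plates were kept at 37 °C, 5% CO2. Twenty hours later, IRF was read from supernatant by QuantiLuc luminescence and NF-κB by QuantiBlue absorbance at 620 nm. Reporter activity is stated as fold change over agonist-alone wells. Wells with IncuCyte confluency under 70% of agonist controls in both mask sets were counted as cytotoxic.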

[2] = test system: RAW-Dual; experiment: NF-kB SEAP reporter activity, fold change vs agonist alone; cytotoxicity flag (confluency mask): cytotoxic (confluency <70% of control); higher = enhanced NF-kB activity
How it was run: as §1

[3] = test system: RAW-Dual; experiment: NF-kB SEAP reporter activity, fold change vs agonist alone; cytotoxicity flag (confluency mask): not cytotoxic; higher = enhanced NF-kB activity
How it was run: as §1

[4] = library stock concentration (final ~1000-fold dilution): 10 mM, cytotoxicity flag (confluency mask): cytotoxic (confluency <70% of control), agonist: Imiquimod (TLR7) […]
[5] = library stock concentration (final ~1000-fold dilution): 10 mM, cytotoxicity flag (confluency mask): cytotoxic (confluency <70% of control), agonist: MPLA (TLR4) […]
[6] = agonist: ODN 1826 (TLR9) 0.5 ug/mL
[7] = agonist: Pam2CSK4 (TLR2/6) 0.1 ug/mL
[8] = agonist: Pam3CSK4 (TLR2/1) 0.1 ug/mL
[9] = library stock concentration (final ~1000-fold dilution): 10 mM, cytotoxicity flag (confluency mask): not cytotoxic, agonist: Imiquimod (TLR7) […]
[10] = library stock concentration (final ~1000-fold dilution): 10 mM, cytotoxicity flag (confluency mask): not cytotoxic, agonist: MPLA (TLR4) […]
[11] = library stock concentration (final ~1000-fold dilution): 10 mM water, cytotoxicity flag (confluency mask): not cytotoxic, agonist: Imiquimod (TLR7) […]
[12] = library stock concentration (final ~1000-fold dilution): 10 mM water, cytotoxicity flag (confluency mask): not cytotoxic, agonist: MPLA (TLR4) […]

SMILES: COc1ccc2cc1Oc1ccc(cc1)CC1c3cc(c(OC)cc3CCN1C)Oc1c(O)c(OC)cc3c1C(C2)N(C)CC3 (stereo unspecified)
- NF-kB SEAP reporter activity [1, 4]: 0.618
- NF-kB SEAP reporter activity [1, 5]: 2.39

SMILES: COc1ccc2cc1Oc1ccc(cc1)CC1c3cc(c(OC)cc3CCN1C)Oc1c(O)c(OC)cc3c1C(C2)N(C)CC3 (stereo unspecified) (library stock concentration (final ~1000-fold dilution): 10 mM)
- NF-kB SEAP reporter activity ([2]; agonist: LPS (TLR4) 0.1 ug/mL): 1.81
- NF-kB SEAP reporter activity [2, 6]: 0.241
- NF-kB SEAP reporter activity [2, 7]: 2.15
- NF-kB SEAP reporter activity [2, 8]: 1.31

SMILES: O=C1C(CCC(O)c2ccc(F)cc2)C(c2ccc(O)cc2)N1c1ccc(F)cc1 (stereo unspecified) (library stock concentration (final ~1000-fold dilution): 10 mM)
- NF-kB SEAP reporter activity ([3]; agonist: LPS (TLR4) 0.1 ug/mL): 1.42
- NF-kB SEAP reporter activity [3, 6]: 0.665
- NF-kB SEAP reporter activity [3, 7]: 0.889
- NF-kB SEAP reporter activity [3, 8]: 0.589

SMILES: O=C1C(CCC(O)c2ccc(F)cc2)C(c2ccc(O)cc2)N1c1ccc(F)cc1 (stereo unspecified)
- NF-kB SEAP reporter activity [1, 9]: 0.952
- NF-kB SEAP reporter activity [1, 10]: 1.38

SMILES: CC1(C)SC2CC(=O)N2C1C(=O)OCOC(=O)C1N2C(=O)C(NC(=O)C(N)c3ccccc3)C2S(=O)(=O)C1(C)C.Cc1ccc(S(=O)(=O)O)cc1 (stereo unspecified) (library stock concentration (final ~1000-fold dilution): 10 mM)
- NF-kB SEAP reporter activity ([3]; agonist: LPS (TLR4) 0.1 ug/mL): 1.26
- NF-kB SEAP reporter activity [3, 6]: 0.797
- NF-kB SEAP reporter activity [3, 7]: 1.02
- NF-kB SEAP reporter activity [3, 8]: 0.873

SMILES: CC1(C)SC2CC(=O)N2C1C(=O)OCOC(=O)C1N2C(=O)C(NC(=O)C(N)c3ccccc3)C2S(=O)(=O)C1(C)C.Cc1ccc(S(=O)(=O)O)cc1 (stereo unspecified)
- NF-kB SEAP reporter activity [1, 10]: 1.02

SMILES: CN1C(CC(=O)c2ccccc2)CCCC1CC(O)c1ccccc1.Cl (stereo unspecified)
- NF-kB SEAP reporter activity [1, 9]: 0.779
- NF-kB SEAP reporter activity [1, 10]: 0.909

SMILES: CN1C(CC(=O)c2ccccc2)CCCC1CC(O)c1ccccc1.Cl (stereo unspecified) (library stock concentration (final ~1000-fold dilution): 10 mM)
- NF-kB SEAP reporter activity ([3]; agonist: LPS (TLR4) 0.1 ug/mL): 1.18
- NF-kB SEAP reporter activity [3, 6]: 0.669
- NF-kB SEAP reporter activity [3, 7]: 0.9
- NF-kB SEAP reporter activity [3, 8]: 1.15

SMILES: O=C(O)CN(CC(=O)O)c1ccccc1OCCOc1ccccc1N(CC(=O)O)CC(=O)O (library stock concentration (final ~1000-fold dilution): 10 mM)
- NF-kB SEAP reporter activity ([3]; agonist: LPS (TLR4) 0.1 ug/mL): 1
- NF-kB SEAP reporter activity [3, 6]: 0.989
- NF-kB SEAP reporter activity [3, 7]: 1.04
- NF-kB SEAP reporter activity [3, 8]: 0.872

SMILES: O=C(O)CN(CC(=O)O)c1ccccc1OCCOc1ccccc1N(CC(=O)O)CC(=O)O
- NF-kB SEAP reporter activity [1, 9]: 0.994
- NF-kB SEAP reporter activity [1, 10]: 1.01

SMILES: CN1C2=C3N=c4ccccc4=C3CCN2C(=O)c2ccccc21.Cl
- NF-kB SEAP reporter activity [1, 9]: 0.969
- NF-kB SEAP reporter activity [1, 10]: 0.999

SMILES: CN1C2=C3N=c4ccccc4=C3CCN2C(=O)c2ccccc21.Cl (library stock concentration (final ~1000-fold dilution): 10 mM)
- NF-kB SEAP reporter activity ([3]; agonist: LPS (TLR4) 0.1 ug/mL): 1.21
- NF-kB SEAP reporter activity [3, 6]: 0.594
- NF-kB SEAP reporter activity [3, 7]: 1.28
- NF-kB SEAP reporter activity [3, 8]: 1.1

SMILES: N#CCC(C1CCCC1)n1cc(-c2ncnc3[nH]ccc23)cn1 (stereo unspecified) (library stock concentration (final ~1000-fold dilution): 10 mM)
- NF-kB SEAP reporter activity ([3]; agonist: LPS (TLR4) 0.1 ug/mL): 0.995 and 0.96 and 0.998
- NF-kB SEAP reporter activity [3, 6]: 2.7 and 1.88 and 2.86
- NF-kB SEAP reporter activity [3, 7]: 1.81 and 1.49 and 1.69
- NF-kB SEAP reporter activity [3, 8]: 2.14 and 2.16 and 2.67

SMILES: N#CCC1(n2cc(-c3ncnc4[nH]ccc34)cn2)CN(C2CCN(C(=O)c3ccnc(C(F)(F)F)c3F)CC2)C1 (library stock concentration (final ~1000-fold dilution): 10 mM)
- NF-kB SEAP reporter activity ([3]; agonist: LPS (TLR4) 0.1 ug/mL): 0.591
- NF-kB SEAP reporter activity [3, 6]: 1.09
- NF-kB SEAP reporter activity [3, 7]: 1.11
- NF-kB SEAP reporter activity [3, 8]: 1.03

SMILES: N#CCC1(n2cc(-c3ncnc4[nH]ccc34)cn2)CN(C2CCN(C(=O)c3ccnc(C(F)(F)F)c3F)CC2)C1
- NF-kB SEAP reporter activity [1, 9]: 0.89
- NF-kB SEAP reporter activity [1, 10]: 0.922

SMILES: CCS(=O)(=O)N1CC(CC#N)(n2cc(-c3ncnc4[nH]ccc34)cn2)C1 (library stock concentration (final ~1000-fold dilution): 10 mM)
- NF-kB SEAP reporter activity ([3]; agonist: LPS (TLR4) 0.1 ug/mL): 1.65 and 0.788
- NF-kB SEAP reporter activity [3, 6]: 1.96 and 2.12
- NF-kB SEAP reporter activity [3, 7]: 1.19 and 1.64
- NF-kB SEAP reporter activity [3, 8]: 1.77 and 2.42

SMILES: CC(C)(C)N.CCCC(NC(C)C(=O)N1C(C(=O)O)CC2CCCCC21)C(=O)OCC (stereo unspecified)
- NF-kB SEAP reporter activity [1, 11]: 0.909
- NF-kB SEAP reporter activity [1, 12]: 1.04

SMILES: CC(C)(C)N.CCCC(NC(C)C(=O)N1C(C(=O)O)CC2CCCCC21)C(=O)OCC (stereo unspecified) (library stock concentration (final ~1000-fold dilution): 10 mM water)
- NF-kB SEAP reporter activity ([3]; agonist: LPS (TLR4) 0.1 ug/mL): 1.05
- NF-kB SEAP reporter activity [3, 6]: 1.13
- NF-kB SEAP reporter activity [3, 7]: 1.17
- NF-kB SEAP reporter activity [3, 8]: 1.02

SMILES: CC(C)(C)Cn1c(N)nc2ccc(-c3[nH]c(C(C)(C)C)nc3-c3ccc(F)cc3)nc21.CS(=O)(=O)O.CS(=O)(=O)O (library stock concentration (final ~1000-fold dilution): 10 mM water)
- NF-kB SEAP reporter activity ([3]; agonist: LPS (TLR4) 0.1 ug/mL): 1.03
- NF-kB SEAP reporter activity [3, 6]: 0.512
- NF-kB SEAP reporter activity [3, 7]: 0.242
- NF-kB SEAP reporter activity [3, 8]: 0.506

SMILES: CC(C)(C)Cn1c(N)nc2ccc(-c3[nH]c(C(C)(C)C)nc3-c3ccc(F)cc3)nc21.CS(=O)(=O)O.CS(=O)(=O)O
- NF-kB SEAP reporter activity [1, 11]: 0.303
- NF-kB SEAP reporter activity [1, 12]: 0.892

SMILES: C1=CCOCc2cc(ccc2OCCN2CCCC2)Nc2nccc(n2)-c2cccc(c2)COC1 (library stock concentration (final ~1000-fold dilution): 10 mM)
- NF-kB SEAP reporter activity ([2]; agonist: LPS (TLR4) 0.1 ug/mL): 0.498
- NF-kB SEAP reporter activity [2, 6]: 0.245
- NF-kB SEAP reporter activity [2, 7]: 0.176
- NF-kB SEAP reporter activity [2, 8]: 0.256

SMILES: C1=CCOCc2cc(ccc2OCCN2CCCC2)Nc2nccc(n2)-c2cccc(c2)COC1
- NF-kB SEAP reporter activity [1, 4]: 1.52
- NF-kB SEAP reporter activity [1, 5]: 0.838

SMILES: CC(C)n1cc(-c2ccc3c(c2)N(C)CC3)c2c(NS(=O)(=O)c3ccn(C)n3)ccnc21 (library stock concentration (final ~1000-fold dilution): 10 mM)
- NF-kB SEAP reporter activity ([3]; agonist: LPS (TLR4) 0.1 ug/mL): 1.25
- NF-kB SEAP reporter activity [3, 6]: 1.12
- NF-kB SEAP reporter activity [3, 7]: 1.14
- NF-kB SEAP reporter activity [3, 8]: 1.07

SMILES: CC(C)n1cc(-c2ccc3c(c2)N(C)CC3)c2c(NS(=O)(=O)c3ccn(C)n3)ccnc21
- NF-kB SEAP reporter activity [1, 9]: 0.948
- NF-kB SEAP reporter activity [1, 10]: 1.02

SMILES: O=C1c2c(O)cc(O)cc2OC(c2cc(O)c(O)c(O)c2)C1O (stereo unspecified)
- NF-kB SEAP reporter activity [1, 9]: 0.946
- NF-kB SEAP reporter activity [1, 10]: 1.07

SMILES: O=C1c2c(O)cc(O)cc2OC(c2cc(O)c(O)c(O)c2)C1O (stereo unspecified) (library stock concentration (final ~1000-fold dilution): 10 mM)
- NF-kB SEAP reporter activity ([3]; agonist: LPS (TLR4) 0.1 ug/mL): 0.954
- NF-kB SEAP reporter activity [3, 6]: 1.02
- NF-kB SEAP reporter activity [3, 7]: 0.798
- NF-kB SEAP reporter activity [3, 8]: 0.657

SMILES: CC(C)(C)NC(=O)c1cncn1C1CCN(c2ccc(-c3nnc(C(F)(F)F)o3)cn2)CC1 (library stock concentration (final ~1000-fold dilution): 10 mM)
- NF-kB SEAP reporter activity ([3]; agonist: LPS (TLR4) 0.1 ug/mL): 6.27
- NF-kB SEAP reporter activity [3, 6]: 3.15
- NF-kB SEAP reporter activity [3, 7]: 1.66
- NF-kB SEAP reporter activity [3, 8]: 2.84

SMILES: CC(C)(C)NC(=O)c1cncn1C1CCN(c2ccc(-c3nnc(C(F)(F)F)o3)cn2)CC1
- NF-kB SEAP reporter activity [1, 9]: 1.87
- NF-kB SEAP reporter activity [1, 10]: 2.37

SMILES: CC1(C)CCC2(C(=O)O)CCC3(C)C(=CCC4C5(C)CCC(=O)C(C)(C)C5CCC43C)C2C1 (stereo unspecified) (library stock concentration (final ~1000-fold dilution): 10 mM)
- NF-kB SEAP reporter activity ([3]; agonist: LPS (TLR4) 0.1 ug/mL): 0.91
- NF-kB SEAP reporter activity [3, 6]: 0.824
- NF-kB SEAP reporter activity [3, 7]: 0.664
- NF-kB SEAP reporter activity [3, 8]: 0.842

SMILES: CC1(C)CCC2(C(=O)O)CCC3(C)C(=CCC4C5(C)CCC(=O)C(C)(C)C5CCC43C)C2C1 (stereo unspecified)
- NF-kB SEAP reporter activity [1, 9]: 0.8
- NF-kB SEAP reporter activity [1, 10]: 1.27

— the supplement of paper PMC10037445
